Source: PubChem BioAssay AID2284151 (EPA ToxCast)
Inconclusive results are not listed. Calls of active or inactive are those of the source. Rule for the calls: active = hit-call score of the fitted dose curve at least 0.9, where 1 is the maximum; inactive = score below 0.9.

Target: human Cholecystokinin Receptor CCK2 (CCKB) Agonism, CCKBR (gene 887) (UniProt P32239)
Experiment: ERF_FR_GPCR_hCCKBR: Eurofins (ERF) G Protein-Coupled Receptor (GPCR) Radioligand Binding LeadHunter Assay for human Cholecystokinin Receptor CCK2 (CCKB) Agonism
Procedure: ERF_FR_GPCR_hCCKBR is a biochemical, single-readout assay that uses extracted gene-proteins in a cell-free assay. Measurements were taken 1 hour after chemical dosing in a 96-well plate. See CCK2 (CCKB) Human Cholecystokinin GPCR Binding (Agonist Radioligand) Assay, Cerep.ERF_FR_GPCR_hCCKBR is an assay component calculated from the ERF_FR_GPCR_hCCKBR assay. It is designed to measure radioligand binding using a type of binding reporter as detected by scintillation counting with radiometry technology.Data from the assay component ERF_FR_GPCR_hCCKBR was analyzed at the assay endpoint, ERF_FR_GPCR_hCCKBR, in the positive analysis fitting direction relative to DMSO as the negative control and baseline of activity. Using a type of binding reporter, […] activity can be used to understand changes in binding as they relate to gene CCKBR. To generalize the intended target to other relatable targets, this assay endpoint is annotated to the gpcr intended target family, where the subfamily is cholecystokinin.
Human cells are incubated for 60 minutes at room temprature with [125I]CCK-8s ligand (0.08 nM) and CCK-8s as control inhibitor.Test Sample Requirements: Minimum for 1) Screen: 60 ul of 10 mM stock -OR- 1 mg (pre-weighed) for 10 uM final testing. 2) Dose Response: 90 ul of 10 mM stock -OR- 1 mg (pre-weighed) for a top concentration at 10 uM.

Chain of human Cholecystokinin Receptor CCK2 (CCKB) Agonism, CCKBR (gene 887) (P32239 whole entry, looked up): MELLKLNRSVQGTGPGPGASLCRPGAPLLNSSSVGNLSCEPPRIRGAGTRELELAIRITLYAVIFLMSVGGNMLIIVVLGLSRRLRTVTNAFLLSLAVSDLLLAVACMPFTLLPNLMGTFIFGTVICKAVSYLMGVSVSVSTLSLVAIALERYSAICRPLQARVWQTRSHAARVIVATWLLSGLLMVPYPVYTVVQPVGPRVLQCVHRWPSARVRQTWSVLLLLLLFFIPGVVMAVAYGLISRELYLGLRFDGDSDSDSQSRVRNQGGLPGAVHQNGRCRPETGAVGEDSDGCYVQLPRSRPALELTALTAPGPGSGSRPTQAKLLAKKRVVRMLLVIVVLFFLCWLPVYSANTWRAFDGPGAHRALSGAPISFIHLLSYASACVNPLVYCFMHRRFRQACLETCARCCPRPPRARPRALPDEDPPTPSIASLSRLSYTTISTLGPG

Q: For `O=C(/C=C/c1ccc(O)cc1)CC(=O)/C=C/c1ccc(O)cc1`, which AC50 is on record?
A: 3.43 µM (active)
